PubChem BioAssay (NCATS)
Values joined by “and” are separate entries in the source; they are usually repeats but may differ in a detail not shown here. Equal entries are not always repeated. Inconclusive results are not listed. Some compounds were tested as several samples or in several runs, with calls that do not always agree. Active and inactive are the calls of the source. Calls follow the shape of the dose curve; as a rule, active = well fitted inhibition curve with a large enough effect; inconclusive = small, poorly fitted or top-dose-only effect; inactive = flat fitted curve, though single readings scatter.

Assays:
CRL-7250 = normal cell line; experiment: Cytotoxic Profiling of Annotated Libraries Using Quantitative High-Throughput Screening (AID 1296008); conditions: Five cell lines viability, CellTiter-Glo ATP luminescence, 48-72 h; max response: stronger effect = lower value; also: potency is read from the fitted curve at half-maximal effect; as to max response: % is scaled to controls: 0 for no effect and ±100 for the full control effect
Procedure, shortened: (§1)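 Compounds were pin-transferred onto cells and incubated 48 or 72 hr at 37 degree Celsius, 95% humidity. CellTiter-Glo was added, plates sat 10 min at room temperature, then ATP-coupled luminescence was imaged as the viability read-out.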

HEK293 = experiment: as above; conditions: Five cell lines viability, CellTiter-Glo ATP luminescence, 48-72 h; max response: stronger effect = lower value
Procedure, shortened: as §1

HaCat = experiment: as above; conditions: Five cell lines viability, CellTiter-Glo ATP luminescence, 48-72 h; max response: stronger effect = lower value
Procedure, shortened: as §1

FAB9 = experiment: qHTS profiling for inhibitors of Plasmodium falciparum proliferation (AID 504749);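 also: 0% = DMSO vehicle and full inhibition = artemisinin control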; conditions: P. falciparum in erythrocytes, SYBR Green DNA, 72 h; series mostly up to 28.7 µM
Procedure, shortened: (§2)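 Parasite proliferation within erythrocytes, 72 h exposure. Endpoint: SYBR Green I fluorescence after overnight lysis at room temperature. Controls: 0.29 uM artemisinin, DMSO.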

GB4 = experiment: as above; conditions: P. falciparum in erythrocytes, SYBR Green DNA, 72 h; series mostly up to 28.7 µM
Procedure, shortened: as §2

HB3 = experiment: as above; conditions: P. falciparum in erythrocytes, SYBR Green DNA, 72 h; series mostly up to 28.7 µM
Procedure, shortened: as §2

ICS = experiment: as above; conditions: P. falciparum in erythrocytes, SYBR Green DNA, 72 h; series mostly up to 28.7 µM
Procedure, shortened: as §2

JCK = experiment: as above; conditions: P. falciparum in erythrocytes, SYBR Green DNA, 72 h; series mostly up to 28.7 µM
Procedure, shortened: as §2

N140 = experiment: as above; conditions: P. falciparum in erythrocytes, SYBR Green DNA, 72 h; series mostly up to 28.7 µM
Procedure, shortened: as §2

P93_24 = experiment: as above; conditions: P. falciparum in erythrocytes, SYBR Green DNA, 72 h; series mostly up to 28.7 µM
Procedure, shortened: as §2

P94_40 = experiment: as above; conditions: P. falciparum in erythrocytes, SYBR Green DNA, 72 h; series mostly up to 28.7 µM
Procedure, shortened: as §2

PAD = experiment: as above; conditions: P. falciparum in erythrocytes, SYBR Green DNA, 72 h; series mostly up to 28.7 µM
Procedure, shortened: as §2

PC15 = experiment: as above; conditions: P. falciparum in erythrocytes, SYBR Green DNA, 72 h; series mostly up to 28.7 µM
Procedure, shortened: as §2

PC26 = experiment: as above; conditions: P. falciparum in erythrocytes, SYBR Green DNA, 72 h; series mostly up to 28.7 µM
Procedure, shortened: as §2

PC49 = experiment: as above; conditions: P. falciparum in erythrocytes, SYBR Green DNA, 72 h; series mostly up to 28.7 µM
Procedure, shortened: as §2

SC27B = experiment: as above; conditions: P. falciparum in erythrocytes, SYBR Green DNA, 72 h; series mostly up to 28.7 µM
Procedure, shortened: as §2

TAB109 = experiment: as above; conditions: P. falciparum in erythrocytes, SYBR Green DNA, 72 h; series mostly up to 28.7 µM
Procedure, shortened: as §2

TAB113 = experiment: as above; conditions: P. falciparum in erythrocytes, SYBR Green DNA, 72 h; series mostly up to 28.7 µM
Procedure, shortened: as §2

TAB165 = experiment: as above; conditions: P. falciparum in erythrocytes, SYBR Green DNA, 72 h; series mostly up to 28.7 µM
Procedure, shortened: as §2
Also: nearly all actives have a fitted effect of over 60% in size.

CC[C@H]1CN2CC[C@H]1C[C@@H]2[C@@H](O)c1ccnc2ccc(OC)cc12
inactive: outcome (CRL-7250) | outcome (HEK293) | outcome (HaCat)

Cn1ncnc1COc1nn2c(-c3c(F)cccc3F)nnc2cc1C1CCC1
inactive: outcome (CRL-7250) | outcome (HEK293) | outcome (HaCat)

CO[C@H]1[C@H](O)[C@H](O[C@H]2CC[C@]3(C)C4CC[C@]5(C)[C@H](C6=CC(=O)OC6)CC[C@]5(O)C4CC[C@@H]3C2)O[C@@H](C)[C@@H]1O (stereo partly drawn)
active: Potency (CRL-7250) 25.2 nM | Potency (HEK293) 22.4 nM | Potency (HaCat) 2240 nM

C[C@@H]1C(=O)O[C@H]2[C@H](O)[C@@]34[C@@H]5OC(=O)[C@@]3(O[C@@H]3OC(=O)[C@@H](O)[C@@]34[C@H](C(C)(C)C)[C@H]5O)[C@@]12O
inactive: max response (CRL-7250) -6.45% | max response (HEK293) -8.33% | outcome (HaCat)

CC1=CC2/C=C(\C)CCC(O)C3OC(C)(C)OC3CC(=O)OC23C(=O)NC(CC(C)C)C3C1C (stereo not drawn)
inactive: max response (CRL-7250) 0.49% | max response (HEK293) 2.48% | outcome (HaCat)

CC(=O)OC1CC(O)C(C)(C)C2CC(OC(C)=O)C3(C)C(CCC4(C)C(c5ccoc5)C(=O)C5OC543)C12C (stereo not drawn)
inactive: max response (CRL-7250) -0.447% | max response (HEK293) -14.4% | max response (HaCat) -11.6%

C=C[C@H]1CN2CC[C@H]1C[C@@H]2[C@@H](O)c1ccnc2ccccc12
inactive: max response (CRL-7250) -1.31% | max response (HEK293) -22.7% | max response (HaCat) 1.51%

C[C@@]1(C(=O)O)CC[C@]2(C)CC[C@]3(C)C4=CC(=O)c5cc(O)c(O)cc5[C@]4(C)CC[C@@]3(C)[C@@H]2C1
inactive: outcome (CRL-7250) | max response (HEK293) -9.77% | outcome (HaCat)

CCCCCOc1cc2c(cc1-c1cc(/C=C/C(=O)O)ccc1O)C(C)(C)CCC2(C)C
inactive: max response (CRL-7250) -2.58% | outcome (HEK293) | outcome (HaCat)

CC12CCC3C(CCC4(O)CC(O)CCC34C=O)C1(O)CCC2C1=CC(=O)OC1 (stereo not drawn)
active: Potency (CRL-7250) 326 nM | Potency (HEK293) 1030 nM | Potency (HaCat) 1640 nM

COC1CC(=O)C23C(=O)NC(CC(C)C)C2C(C)=C(C)C(OO)C3/C=C(\C)CCC(O)C1O (stereo not drawn)
inactive: outcome (CRL-7250) | max response (HEK293) 3.17% | outcome (HaCat)

O=C(N1CCOCC1)N1CCN(c2ccc(Cl)cc2)CC1
inactive: outcome (CRL-7250) | max response (HEK293) -0.253% | outcome (HaCat)

Clc1ccc(N2C[C@H]3CC[C@@H](C2)N3)nn1
inactive: max response (CRL-7250) -3.23% | max response (HEK293) 2.01% | max response (HaCat) -0.574%

Cc1cccc(NC(=O)N[C@@H]2N=C(c3ccccc3)c3ccccc3N(C)C2=O)c1
inactive: outcome (CRL-7250) | max response (HEK293) -5.08% | outcome (HaCat)

COc1ccc2c3c1O[C@H]1C(=O)CC[C@H]4[C@@H](C2)N(C)CC[C@]314
inactive: Potency (FAB9) | Potency (GB4) | Potency (HB3) | Potency (ICS) | Potency (JCK) | Potency (N140) | Potency (P93_24) | Potency (P94_40) | Potency (PAD) | Potency (PC15) | Potency (PC26) | Potency (PC49) | Potency (SC27B) | Potency (TAB109) | Potency (TAB113) | Potency (TAB165)

Cc1c(Cl)cccc1S(=O)(=O)Nc1nc(CC(=O)N2CCN(C)CC2)cs1
inactive: max response (CRL-7250) 0.391% | max response (HEK293) -10.3% | outcome (HaCat)

CCOc1ccccc1-n1c(C(C)N2CCN(C(=O)COc3ccc(Cl)cc3)CC2)nc2ccccc2c1=O (stereo not drawn)
inactive: max response (HaCat) -19.2%
active: Potency (CRL-7250) 5.17 µM and 3.71 µM | Potency (HEK293) 4.11 µM and 2.95 µM | Potency (HaCat) 18600 nM

COC1=CC(=O)O[C@@H](/C=C/c2ccccc2)C1
inactive: max response (CRL-7250) -9.99% | max response (HEK293) -8.8% | outcome (HaCat)
